Assay outcomes from PubChem.
DUSP3 inh – inhibitors of human VHR1 phosphatase (DUSP3); recombinant VHR phosphatase, colorimetric substrate read-out; 50,000 compounds, 0.7% hits; inhibition, % at 20 µM; P51452; in the data active means inhibition above about 60%
Target sequence (P51452 whole entry, looked up): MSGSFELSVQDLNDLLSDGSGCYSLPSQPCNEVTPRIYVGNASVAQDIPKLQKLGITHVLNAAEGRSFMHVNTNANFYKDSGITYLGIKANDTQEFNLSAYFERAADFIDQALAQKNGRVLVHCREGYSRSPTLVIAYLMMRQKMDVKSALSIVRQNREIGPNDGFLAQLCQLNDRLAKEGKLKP
The depositor's hits bear a star. Only a selection was taken, and hits are over-represented in it overall.

Screening O=C1N=c2ccccc2=C1c1sc(Nc2ccc(O)cc2)nc1O returned DUSP3 inh 58*.
Cc1ccccc1N1C(=O)NC(=O)/C(=C/c2cn(CC(=O)Nc3ccccc3)c3ccccc23)C1=O was read as DUSP3 inh 85*.
`c1ccc(-n2nnnc2SCc2cccc(CSc3nnnn3-c3ccccc3)n2)cc1` gave DUSP3 inh 12.
Cc1cccc(NC(=O)c2cc(-c3cccs3)nc3ccccc23)c1 was read as DUSP3 inh -11.
`Cc1ccc(C2Nc3ccc(C(=O)c4ccccc4)cc3NC3=C2C(=O)CCC3)o1` (stereo not drawn) gave DUSP3 inh 101*.
For O=C1NC(=S)N(c2cccc(Cl)c2)C(=O)/C1=C\c1ccc(N2CCCC2)cc1 the results were DUSP3 inh 53.
CCCOC(=O)c1ccc(NC(=O)COc2ccc(OC)cc2)cc1 was read as DUSP3 inh -14.
Screening Cc1ccc(S(=O)(=O)/N=C/c2ccc(C(F)(F)F)cc2)cc1 returned DUSP3 inh -2.
For C=CCOc1ccc(-c2nc3sc4c(c3c(=O)[nH]2)CCCC4)cc1OC the results were DUSP3 inh 16.
`O=C(Nc1ccc([N+](=O)[O-])cc1)C(Sc1ccccc1)c1ccccc1` (stereo not drawn) gave DUSP3 inh -3.
For COc1ccc(C2CC(=O)C3=C(C2)Nc2ccccc2N(C(C)=O)C3c2ccc(OC)c(OC)c2)cc1 (stereo not drawn) the results were DUSP3 inh 0.
Screening COc1ccc(/C=c2\sc3nc(-c4ccccc4)nn3c2=O)cc1 returned DUSP3 inh -15.
Screening Cc1c(Cl)cccc1N1C(=O)CC(Sc2ncn[nH]2)C1=O (stereo not drawn) returned DUSP3 inh 3.
`COc1ccc(C2CC(=O)C3=C(C2)Nc2ccccc2NC3c2ccc3ccccc3c2)cc1` (stereo not drawn) gave DUSP3 inh 11.
Nc1sc(=S)nc2sc3c(c12)CCN(Cc1ccccc1)C3 was read as DUSP3 inh 72*.
For COC(=O)c1c(-c2ccc(Cl)cc2)csc1N the results were DUSP3 inh 81.
For CCN1C(=O)/C(=C\c2ccc(O)cc2O)SC1=S the results were DUSP3 inh 54.
`CCCOC(=O)c1ccc(NC(=O)CCC)cc1` gave DUSP3 inh 111*.
For CCc1ccc(-n2c(C)cc(/C=N/NC(=O)c3ccncc3)c2C)cc1 the results were DUSP3 inh 87*.
For CC1=CC(=NS(=O)(=O)c2ccc(C)cc2)C=C(C)C1=O the results were DUSP3 inh 25.
COc1ccc(-c2cc(C(=O)NCCc3ccccc3)c3ccccc3n2)c(OC)c1 was read as DUSP3 inh 102*.
CCOC(=O)C1NN=C(C(=O)c2ccc(OC)cc2)C1c1ccccc1Cl (stereo not drawn) was read as DUSP3 inh 0.
Screening COc1cccc(/C=C2/N=C(c3ccc(NC(C)=O)cc3)OC2=O)c1 returned DUSP3 inh -1.
`CCn1cc(C=C2C(=O)NC(=S)NC2=O)c2ccccc21` gave DUSP3 inh 76*.
`C=CCN1C(=O)/C(=C\c2cccs2)C(=O)NC1=S` gave DUSP3 inh 31.
Screening O=C1OC(c2cccc(Cl)c2)=N/C1=C\c1ccc(OC(=O)c2cccc([N+](=O)[O-])c2)cc1 returned DUSP3 inh -28.
Screening Cc1nn(CC(O)Cn2c3ccc(Cl)cc3c3cc(Cl)ccc32)c(C)c1Br (stereo not drawn) returned DUSP3 inh -30.
Screening O=C(O)c1cccc2c1NC(c1cccc(Cl)c1Cl)C1CC=CC21 (stereo not drawn) returned DUSP3 inh -5.
O=C1NC(=O)N(c2cccc(Br)c2)C(=O)/C1=C/c1ccc(-c2ccc(C(=O)O)cc2)o1 was read as DUSP3 inh 100*.
Screening CCOc1ccc(C(=O)Nc2cc(=O)n(C)c(=O)n2C)cc1 returned DUSP3 inh 16.
O=C1C(Cl)=CC(=NS(=O)(=O)c2ccc(Cl)cc2)c2ccccc21 was read as DUSP3 inh 4.
`C/C=C/C(=O)N1c2ccc(OC)cc2-c2c(ssc2=S)C1(C)C` gave DUSP3 inh 14.
C=CCN1C(=O)/C(=C\C=C\c2ccccc2)SC1=S was read as DUSP3 inh -26.
O=C1CCCC2=C1C(c1ccc(F)cc1)Nc1ccc(C(=O)c3ccccc3)cc1N2 (stereo not drawn) was read as DUSP3 inh 35.
COc1ccc(C(=O)CSc2nnc(-c3cccc(Br)c3)o2)cc1 was read as DUSP3 inh -19.
Screening Cc1cc(C)c2nc3s/c(=C\c4ccccc4)c(=O)n3c2c1 returned DUSP3 inh -20.
O=C1/C(=C/c2cccc(O)c2)SC(=S)N1c1ccc(O)cc1 was read as DUSP3 inh -10.
Screening Cc1cc(-c2ccc(C)o2)c(C#N)c(SCC(=O)c2ccccc2)n1 returned DUSP3 inh -14.
For Nc1cccc2c1C(=O)c1c(N)cccc1C2=O the results were DUSP3 inh 6.
O=[N+]([O-])c1cnc(-c2ccccc2)nc1 was read as DUSP3 inh -39.
Screening O=C(O)CSc1nc2ccc(NC(=O)c3ccccc3)cc2s1 returned DUSP3 inh -11.
`O=C(N/N=C/c1c(F)cccc1Cl)c1ccc(Br)cc1` gave DUSP3 inh -9.
`Cc1ccc([N+](=O)[O-])cc1-c1ccc(/C=C2\C(=O)NC(=O)N(c3ccc(Cl)cc3)C2=O)o1` gave DUSP3 inh -30.
For C=CCN1C(=O)/C(=C\c2ccc(-c3ccccc3[N+](=O)[O-])o2)C(=O)NC1=S the results were DUSP3 inh 88*.
For Cc1cccc(C)c1NC(=O)CSc1nc2ccc(NC(=O)CSc3nccn3C)cc2s1 the results were DUSP3 inh 8.
O=C(Nc1ccccc1)N1CCN(Cc2ccc3c(c2)OCO3)CC1 was read as DUSP3 inh 101*.
CC1=C(C#N)c2nc(N)c(C#N)c(C)c2/C1=C\c1ccc(C)o1 was read as DUSP3 inh 54.
`CCOC(=O)/C=C(\C)Nc1cc(-c2ccc(Cl)cc2)[nH]n1` gave DUSP3 inh 6.
CCc1ccc(/C=C2\C(=O)NN(c3ccccc3)C2=O)cc1 was read as DUSP3 inh -16.
COc1cc(C(=O)O)c(-n2c(C)ccc2C)cc1OC was read as DUSP3 inh 12.
CN(C)c1ccc(/C=C/C=N/N=c2\sc3ccccc3n2C)cc1 was read as DUSP3 inh 13.
COc1ccc(N2C(=O)NC(=O)/C(=C/c3cccc(OC)c3O)C2=O)cc1 was read as DUSP3 inh 77.
Screening COC(=O)c1c(N)sc2c1CCCCCC2 returned DUSP3 inh -13.
COc1ccccc1/C=C1/SC(=S)N(Cc2ccccc2)C1=O was read as DUSP3 inh 1.
`CCN(CC)c1nc(C)cc(COC)c1C#N` gave DUSP3 inh -8.
Screening C=CCN1C(=O)c2ccccc2C1(O)c1ccc(OC)cc1 (stereo not drawn) returned DUSP3 inh -3.
Screening Cc1nc(N)sc1-c1csc(Nc2ccccn2)n1 returned DUSP3 inh 51.
`NC(=O)N/N=C1\NC(=O)/C(=C\c2ccccc2)S1` gave DUSP3 inh -33.
